Env fusion inh: inhibitors of HIV Env-mediated cell fusion | HeLa-JRFL Env/CEM21 cell fusion, luciferase | inhibition, % at 12.3 µM | actives 1.1% (n = 360,000);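 active = mean replicate inhibition score of at least 50 and every replicate individually at or above 50; inconclusive = only one of the two criteria met; inactive = mean below 50 and not all replicates reaching 50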
Shn3 inh set2: reduces Shn3 3'UTR luciferase signal in osteoblasts. Clone20 osteoblast Shn3 3'UTR firefly luciferase, 24 h. inhibition, % at 12.5 µM. actives 0.52% (n = 360,000). AID 588674;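 active = mean inhibition of at least 75% with every replicate also reaching 75%; inconclusive = mean inhibition at least 75% but some replicate below; inactive = mean inhibition below 75%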
EBV LMP1 NFkB: reduces LMP1-driven NF-kappaB luciferase signal; LMP1-induced NF-kappaB luciferase reporter cells, luminescence; inhibition, % at 12.5 µM; actives 0.69% (n = 350,000); AID 504558; in the data active = inhibition above about 41%; inconclusive = no clear call, values can overlap the other calls
PAX8 inh HTS: PAX8 transcriptional activity inhibition. RMG-I TPO-luciferase reporter, SteadyGlo, 24 h. inhibition, % at 12.6 µM. actives 1.2% (n = 360,000). AID 652154;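 active = mean replicate inhibition at least 60% with every replicate also reaching 60%; inconclusive = only one of the two criteria is met; inactive = mean below 60% and not all replicates reaching 60%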;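 also: luciferase light reporting Pax8 driven TPO promoter activity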
Glyco luc inh: blocks N-linked glycosylation in D54 reporter cells; actives 0.23% (n = 360,000); reporter increase, % at 12.5 µM; D54 ERlucT glycosylation luciferase reporter, 24 h; percent of 100 nM tunicamycin response;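 active = mean luciferase reporter signal, scaled so untreated is 0 and the glycosylation-blocking control 100, at or above a set limit in every replicate; inconclusive = mean reaches the limit but not every replicate does; inactive = mean below the limit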;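 also: luciferase carries N-glycosylation sites so blocking glycosylation raises the light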
NSD2 inh: inhibitors of human histone methyltransferase NSD2; NSD2 peptide methylation, AlphaScreen, 120 min; inhibition, % at 12.5 µM; actives 0.54% (n = 310,000); in the data active = inhibition above about 50%
Of the large screens only hits and unclear results are named; the others gave an inactive call; [ ] = dose if it differs, or a comment. Hits are enriched below; roughly 2.8% of the tested compounds scored in any of these assays.

Cn1cnc(S(=O)(=O)N2CCCCN3[C@H](CO)[C@@H](c4ccc(C5=CCCC5)cc4)[C@H]3C2)c1	none (no result: Env fusion inh, Shn3 inh set2, EBV LMP1 NFkB, Glyco luc inh, NSD2 inh)
CC(=O)Nc1ccccc1C(=O)C(=O)Nc1cccc(Br)c1	none
COc1cccc(C(c2nnnn2CCc2ccccc2)N2CCN(c3ccccc3)CC2)c1OC (stereo not drawn)	none (no result: PAX8 inh HTS)
C/C=C/c1ccc([C@H]2[C@@H](CO)N(Cc3cccc(F)c3)C23CN(C(=O)CC)C3)cc1	none (no result: Env fusion inh, Shn3 inh set2, EBV LMP1 NFkB, Glyco luc inh, NSD2 inh)
CC(C(=O)N=Nc1c(O)[nH]c2ccccc12)n1cnc2ccccc2c1=O (stereo not drawn)	EBV LMP1 NFkB 61.3
CCC(=O)N1[C@@H](CO)[C@@H]2c3ccccc3N(C(=O)CC(F)(F)F)C[C@@H]21	none (no result: Env fusion inh, Shn3 inh set2, EBV LMP1 NFkB, Glyco luc inh, NSD2 inh)
Cc1cccc(N2C(=O)N3[C@H](c4ccc(Cl)cc4)[C@@H]4C(=O)N(C5CCCCC5)C(=O)[C@@H]4[C@]3(Cc3ccc(Cl)cc3)C2=O)c1	none (no result: Env fusion inh, PAX8 inh HTS, NSD2 inh)
CCCNC(=O)C[C@@H]1CC[C@@H]2[C@@H](COc3ccc(NC(=O)c4cccs4)cc3C(=O)N2C)O1	none (no result: Env fusion inh, Shn3 inh set2, EBV LMP1 NFkB, Glyco luc inh, NSD2 inh)
CO[C@@H]1CN(C)C(=O)c2ccc(NC(C)=O)cc2OC[C@H](C)N(C(=O)C2CCC2)C[C@@H]1C	none (no result: Shn3 inh set2, EBV LMP1 NFkB, Glyco luc inh, NSD2 inh)
Cc1sc2ncnc(NC3CCN(Cc4ccccc4)CC3)c2c1C	Shn3 inh set2 87.8
C[C@H](CO)N1C[C@H](C)[C@@H](CN(C)C(=O)Nc2cccc3ccccc23)OCCCC[C@H](C)Oc2ccc(NC(=O)c3ccncc3)cc2C1=O	PAX8 inh HTS 82 (no result: Shn3 inh set2, EBV LMP1 NFkB, Glyco luc inh, NSD2 inh)
C=CCN=C1NC(c2ccc(Cl)cc2)C(C(=O)OC)=C(C)N1Cc1cccc(C(F)(F)F)c1 (stereo not drawn)	Env fusion inh 59.8 (no result: Shn3 inh set2, EBV LMP1 NFkB, Glyco luc inh, NSD2 inh)
CNC(=O)C[C@@H]1CC[C@H]2[C@H](COc3ccc(NC(=O)c4cc(F)cc(F)c4)cc3C(=O)N2C)O1	none (no result: Shn3 inh set2, EBV LMP1 NFkB, Glyco luc inh, NSD2 inh)
C[C@@H]1CN([C@@H](C)CO)C(=O)Cc2cc(NS(=O)(=O)c3ccc(F)cc3)ccc2O[C@H]1CN(C)Cc1ccc(C(F)(F)F)cc1	Env fusion inh 55.6[16.7 µM], PAX8 inh HTS 89.5 (no result: Shn3 inh set2, EBV LMP1 NFkB, Glyco luc inh, NSD2 inh)
CCCN(CC1CC1)C(=S)Nc1ccc(C(C)=O)cc1	none
CC1CCCC=CC2CC(OC(=O)CN(C)C)CC2C(O)C=CC(=O)O1 (stereo not drawn)	Env fusion inh 62, PAX8 inh HTS 115
CC(C)NC(=O)N(C)C[C@@H]1OCCCC[C@H](C)Oc2ccc(N(C)C)cc2C(=O)N([C@@H](C)CO)C[C@H]1C	none (no result: Shn3 inh set2, EBV LMP1 NFkB, Glyco luc inh, NSD2 inh)
O=C(CN(C1CCCCC1)S(=O)(=O)c1ccc(F)cc1)NCC1CCCO1 (stereo not drawn)	Shn3 inh set2 97.0 (no result: Env fusion inh)
O=C(c1cccnc1)N1CCCCN2[C@H](C1)[C@H](c1ccc(C#Cc3ccccn3)cc1)[C@@H]2CO	none (no result: Env fusion inh, Shn3 inh set2, EBV LMP1 NFkB, Glyco luc inh, NSD2 inh)
CC(C)Nc1ccc(Nc2ccnc3cc4ccccc4cc23)cc1	PAX8 inh HTS 97 (no result: NSD2 inh)
Cc1cccc(S(=O)(=O)N2C[C@@H](O)COC[C@@H]3O[C@@H](CC(=O)Nc4ccc(-c5ccccc5)cc4)CC[C@H]32)c1	PAX8 inh HTS 84.0 (no result: Shn3 inh set2, EBV LMP1 NFkB, Glyco luc inh, NSD2 inh)
C[C@@H]1CN([C@@H](C)CO)C(=O)c2cc(NC(=O)c3ccccc3)ccc2O[C@@H](C)CCCCO[C@H]1CN(C)C(=O)C1CCCCC1	none (no result: Shn3 inh set2, EBV LMP1 NFkB, PAX8 inh HTS, Glyco luc inh, NSD2 inh)
C#CC(=O)N(c1cccc(OC)c1)C(C(=O)NC1CCCC1)c1cccs1 (stereo not drawn)	Shn3 inh set2 100, EBV LMP1 NFkB 96 (no result: Env fusion inh, PAX8 inh HTS)
C[C@H]1CN([C@@H](C)CO)C(=O)c2cc(NC(=O)Cc3cn(C)c4ccccc34)ccc2O[C@H]1CN(C)C	none (no result: Env fusion inh, Shn3 inh set2, EBV LMP1 NFkB, Glyco luc inh, NSD2 inh)
CS(=O)(=O)Nc1ccccc1C(=O)NCC1(N2CCCCC2)CCCCC1	EBV LMP1 NFkB 46.7
CCCCCCCCNC(=O)c1cnccn1	PAX8 inh HTS 98 (no result: Env fusion inh)
CC(O)CNCCCOc1cccc(Oc2ccccc2)c1 (stereo not drawn)	none
NS(=O)(=O)c1ccc(N/N=C/c2ccc(O)cc2O)c([N+](=O)[O-])c1	none
COc1ccccc1CN1C[C@H](C)[C@@H](OC)CN(C)C(=O)c2cc(NC(C)=O)ccc2OC[C@@H]1C	none (no result: Shn3 inh set2, EBV LMP1 NFkB, Glyco luc inh, NSD2 inh)

Bioassay records as filed in PubChem.
